According to the supplement of paper PMC10849652:
About 7,900 targets were measured; listed, in parts, are those with a hit and a random draw of the rest. About 0.6% of all pairs of compound and target were hits. A number with no mark means an inactive call.

Assays:
Test in all cases: log2 fold change, soluble protein after heating vs DMSO (PISA); higher = thermal stabilisation; K562 cells, 10 uM, 30 min; active = over 0.2 and 3.5 SD of the protein, either way, in both replicates (recomputed)
[1] = compound: CS(=O)(=O)c1ccc(-c2cnc(N)c(C(=O)Nc3ccccc3)n2)cc1
Outline: (§1)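 Soluble protein was quantified by TMTpro 16plex LC-MS/MS after channel sums were equalised. It was obtained as the supernatant after 21,000xg for 90 min from pooled aliquots of K562 cells (2×10^6 cells/mL, 10 μM compound, 30 min) heated for 3 min across 48°C-58°C and extracted in PBS with 0.5% NP-40 at 4°C. Thermal stability values are relative to control samples and come from duplicates. They are given as log2 fold changes.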

crizotinib = compound: C[C@@H](Oc1cc(-c2cnn(C3CCNCC3)c2)cnc1N)c1c(Cl)ccc(F)c1Cl [crizotinib]
Outline: as §1

[2] = compound: C[C@@H]1COCCN1C2=NC(=NC(=C2)C3(CC3)S(=O)(=O)C)C4=C5C=CNC5=CC=C4
Outline: as §1

[3] = compound: C[C@H](C1=CC=C(C=C1)C(=O)NC2=C3C=CNC3=NC=C2)N
Outline: as §1

duvelisib = compound: C[C@H](Nc1ncnc2nc[nH]c12)c1cc2cccc(Cl)c2c(=O)n1-c1ccccc1 [duvelisib]
Outline: as §1

gandotinib = compound: Cc1cc(Nc2cc(CN3CCOCC3)c3nc(C)c(Cc4ccc(Cl)cc4F)n3n2)n[nH]1 [gandotinib]
Outline: as §1

tozasertib = compound: Cc1cc(Nc2cc(N3CCN(C)CC3)nc(Sc3ccc(NC(=O)C4CC4)cc3)n2)n[nH]1 [tozasertib]
Outline: as §1

[4] = compound: Cc1cc(SCc2sc(-c3ccc(C(F)(F)F)cc3)nc2C)ccc1OCC(=O)O
Outline: as §1

doramapimod = compound: Cc1ccc(-n2nc(C(C)(C)C)cc2NC(=O)Nc2ccc(OCCN3CCOCC3)c3ccccc23)cc1 [doramapimod]
Outline: as §1

ispinesib = compound: Cc1ccc(C(=O)N(CCCN)[C@@H](c2nc3cc(Cl)ccc3c(=O)n2Cc2ccccc2)C(C)C)cc1 [ispinesib]
Outline: as §1

bafetinib = compound: Cc1ccc(NC(=O)c2ccc(CN3CC[C@H](N(C)C)C3)c(C(F)(F)F)c2)cc1Nc1nccc(-c2cncnc2)n1 [bafetinib]
Outline: as §1

[5] = compound: Cc1cccc(CC(=O)N2CCc3c2ccc(-c2cn(C)c4ncnc(N)c24)c3F)n1
Outline: as §1

nilotinib = compound: Cc1cn(-c2cc(NC(=O)c3ccc(C)c(Nc4nccc(-c5cccnc5)n4)c3)cc(C(F)(F)F)c2)cn1 [nilotinib]
Outline: as §1

[6] = compound: Cc1nc(Nc2n[nH]c3c2CN(C(=O)N[C@H](CN(C)C)c2ccccc2)C3(C)C)c2sccc2n1
Outline: as §1

dasatinib = compound: Cc1nc(Nc2ncc(C(=O)Nc3c(C)cccc3Cl)s2)cc(N2CCN(CCO)CC2)n1 [dasatinib]
Outline: as §1

[7] = compound: Cc1ncc(-c2ccnc(Nc3ccc(S(C)(=O)=O)cc3)n2)n1C(C)C
Outline: as §1

[8] = compound: Cn1cc(-c2ccc3c(c2)CCN3C(=O)Cc2cccc(C(F)(F)F)c2)c2c(N)ncnc21
Outline: as §1

[9] = compound: Cn1cc(-c2ccc3nnc(C(F)(F)c4ccc5ncccc5c4)n3n2)cn1
Outline: as §1

tipifarnib = compound: Cn1cncc1[C@@](N)(c1ccc(Cl)cc1)c1ccc2c(c1)c(-c1cccc(Cl)c1)cc(=O)n2C [tipifarnib]
Outline: as §1

mubritinib = compound: FC(F)(F)c1ccc(/C=C/c2nc(COc3ccc(CCCCn4ccnn4)cc3)co2)cc1 [mubritinib]
Outline: as §1

Chain of UniProt Q8N4A0 (Q8N4A0 whole entry, looked up): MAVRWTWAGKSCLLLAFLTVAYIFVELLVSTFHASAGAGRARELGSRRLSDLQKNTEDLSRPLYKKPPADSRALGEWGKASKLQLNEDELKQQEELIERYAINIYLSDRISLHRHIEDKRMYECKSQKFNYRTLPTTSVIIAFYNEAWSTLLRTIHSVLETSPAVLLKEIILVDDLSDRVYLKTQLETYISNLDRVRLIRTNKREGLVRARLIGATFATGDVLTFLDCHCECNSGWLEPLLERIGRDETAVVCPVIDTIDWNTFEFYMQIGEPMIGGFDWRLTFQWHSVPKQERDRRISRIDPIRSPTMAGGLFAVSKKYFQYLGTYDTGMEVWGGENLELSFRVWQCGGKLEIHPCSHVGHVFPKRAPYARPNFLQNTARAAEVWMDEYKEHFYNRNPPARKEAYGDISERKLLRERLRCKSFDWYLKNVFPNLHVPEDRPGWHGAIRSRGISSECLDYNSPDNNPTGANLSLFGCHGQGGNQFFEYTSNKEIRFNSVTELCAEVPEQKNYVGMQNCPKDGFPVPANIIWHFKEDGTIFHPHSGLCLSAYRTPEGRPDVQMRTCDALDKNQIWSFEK
Chain of UniProt P52655 (P52655 whole entry, looked up): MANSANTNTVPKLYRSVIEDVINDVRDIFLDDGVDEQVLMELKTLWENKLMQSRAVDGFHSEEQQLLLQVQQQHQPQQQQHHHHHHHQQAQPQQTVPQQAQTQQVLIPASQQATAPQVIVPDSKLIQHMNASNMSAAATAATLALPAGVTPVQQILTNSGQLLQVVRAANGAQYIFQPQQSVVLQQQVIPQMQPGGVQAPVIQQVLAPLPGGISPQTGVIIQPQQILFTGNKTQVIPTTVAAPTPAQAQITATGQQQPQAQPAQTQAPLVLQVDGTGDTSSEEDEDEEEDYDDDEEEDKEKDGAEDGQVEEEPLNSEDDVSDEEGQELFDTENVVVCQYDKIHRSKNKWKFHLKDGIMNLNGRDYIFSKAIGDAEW
Chain of UniProt Q6P3S6 (Q6P3S6 whole entry, looked up): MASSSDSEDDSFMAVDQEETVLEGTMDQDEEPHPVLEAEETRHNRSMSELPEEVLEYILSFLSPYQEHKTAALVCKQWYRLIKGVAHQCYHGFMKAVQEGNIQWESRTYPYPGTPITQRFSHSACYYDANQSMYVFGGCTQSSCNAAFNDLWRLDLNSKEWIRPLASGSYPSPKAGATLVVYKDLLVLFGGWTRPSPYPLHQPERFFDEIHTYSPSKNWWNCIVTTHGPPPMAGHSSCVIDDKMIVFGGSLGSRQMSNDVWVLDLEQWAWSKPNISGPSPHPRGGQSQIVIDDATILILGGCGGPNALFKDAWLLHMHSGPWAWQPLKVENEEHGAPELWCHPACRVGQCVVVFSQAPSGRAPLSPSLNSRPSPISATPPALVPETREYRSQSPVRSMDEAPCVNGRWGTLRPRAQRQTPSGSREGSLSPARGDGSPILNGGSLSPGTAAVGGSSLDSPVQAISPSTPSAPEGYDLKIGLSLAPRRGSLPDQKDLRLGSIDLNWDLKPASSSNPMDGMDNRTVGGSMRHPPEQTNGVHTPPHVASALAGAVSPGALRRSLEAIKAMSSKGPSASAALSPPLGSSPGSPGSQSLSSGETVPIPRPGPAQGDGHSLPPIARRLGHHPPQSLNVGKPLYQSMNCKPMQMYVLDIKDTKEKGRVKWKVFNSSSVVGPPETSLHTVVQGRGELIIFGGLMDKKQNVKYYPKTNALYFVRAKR
Chain of UniProt Q8NB37 (Q8NB37 whole entry, looked up): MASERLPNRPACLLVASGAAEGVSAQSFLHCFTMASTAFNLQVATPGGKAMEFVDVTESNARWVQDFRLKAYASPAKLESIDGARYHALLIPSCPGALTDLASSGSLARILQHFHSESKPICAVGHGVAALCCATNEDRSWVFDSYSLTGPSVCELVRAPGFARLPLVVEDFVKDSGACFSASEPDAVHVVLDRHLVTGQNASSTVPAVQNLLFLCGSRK
Chain of UniProt Q03013 (Q03013 whole entry, looked up): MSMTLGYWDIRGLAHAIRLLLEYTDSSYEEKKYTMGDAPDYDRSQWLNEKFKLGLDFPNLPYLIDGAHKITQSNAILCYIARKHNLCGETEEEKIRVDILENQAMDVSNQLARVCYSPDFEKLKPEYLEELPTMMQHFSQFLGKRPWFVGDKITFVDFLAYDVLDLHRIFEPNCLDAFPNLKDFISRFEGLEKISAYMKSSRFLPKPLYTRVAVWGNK
Chain of UniProt P0CL80 (P0CL80 whole entry, looked up): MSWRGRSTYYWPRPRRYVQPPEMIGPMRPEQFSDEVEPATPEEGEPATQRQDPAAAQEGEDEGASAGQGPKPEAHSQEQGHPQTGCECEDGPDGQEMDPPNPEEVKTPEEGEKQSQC
Chain of UniProt Q8N9F7 (Q8N9F7 whole entry, looked up): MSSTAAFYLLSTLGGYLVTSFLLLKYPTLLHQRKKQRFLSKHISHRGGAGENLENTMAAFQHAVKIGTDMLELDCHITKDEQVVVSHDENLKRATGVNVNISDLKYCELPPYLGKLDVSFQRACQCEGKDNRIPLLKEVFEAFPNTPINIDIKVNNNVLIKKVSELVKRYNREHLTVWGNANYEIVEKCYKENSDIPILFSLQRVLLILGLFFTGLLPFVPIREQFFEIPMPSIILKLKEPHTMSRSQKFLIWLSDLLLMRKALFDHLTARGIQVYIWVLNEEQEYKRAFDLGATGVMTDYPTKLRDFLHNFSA
Chain of UniProt P08236 (P08236 whole entry, looked up): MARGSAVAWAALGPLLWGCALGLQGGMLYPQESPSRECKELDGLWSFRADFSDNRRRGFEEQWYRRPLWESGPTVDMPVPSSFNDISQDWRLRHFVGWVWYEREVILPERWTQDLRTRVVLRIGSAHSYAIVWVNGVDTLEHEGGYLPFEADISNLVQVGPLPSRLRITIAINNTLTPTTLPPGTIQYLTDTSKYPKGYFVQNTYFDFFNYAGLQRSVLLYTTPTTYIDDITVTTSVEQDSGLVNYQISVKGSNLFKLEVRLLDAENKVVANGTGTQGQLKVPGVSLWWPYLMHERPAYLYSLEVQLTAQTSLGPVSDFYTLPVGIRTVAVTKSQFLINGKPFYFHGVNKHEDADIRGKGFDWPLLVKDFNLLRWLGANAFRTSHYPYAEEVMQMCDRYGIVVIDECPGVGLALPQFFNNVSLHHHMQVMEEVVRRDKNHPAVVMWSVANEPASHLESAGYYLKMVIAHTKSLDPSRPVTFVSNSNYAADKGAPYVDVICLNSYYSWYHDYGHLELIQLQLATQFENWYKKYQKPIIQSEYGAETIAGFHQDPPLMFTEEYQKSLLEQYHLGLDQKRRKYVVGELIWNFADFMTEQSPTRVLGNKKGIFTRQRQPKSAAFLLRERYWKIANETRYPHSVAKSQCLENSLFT
Chain of UniProt P00390 (P00390 whole entry, looked up): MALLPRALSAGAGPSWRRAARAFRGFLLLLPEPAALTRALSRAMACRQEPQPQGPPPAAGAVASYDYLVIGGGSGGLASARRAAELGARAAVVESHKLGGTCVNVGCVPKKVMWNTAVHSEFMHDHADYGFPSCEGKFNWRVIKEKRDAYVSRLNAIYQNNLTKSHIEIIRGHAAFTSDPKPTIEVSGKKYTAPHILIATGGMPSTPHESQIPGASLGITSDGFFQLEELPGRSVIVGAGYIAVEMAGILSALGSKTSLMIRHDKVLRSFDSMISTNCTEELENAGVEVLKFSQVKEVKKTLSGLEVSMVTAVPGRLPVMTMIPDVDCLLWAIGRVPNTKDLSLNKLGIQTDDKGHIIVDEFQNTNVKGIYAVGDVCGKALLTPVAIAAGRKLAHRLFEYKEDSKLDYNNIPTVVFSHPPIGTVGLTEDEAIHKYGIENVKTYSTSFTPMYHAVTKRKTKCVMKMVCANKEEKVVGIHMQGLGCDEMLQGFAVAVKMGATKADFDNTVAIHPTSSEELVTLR
Chain of UniProt Q8WXD5 (Q8WXD5 whole entry, looked up): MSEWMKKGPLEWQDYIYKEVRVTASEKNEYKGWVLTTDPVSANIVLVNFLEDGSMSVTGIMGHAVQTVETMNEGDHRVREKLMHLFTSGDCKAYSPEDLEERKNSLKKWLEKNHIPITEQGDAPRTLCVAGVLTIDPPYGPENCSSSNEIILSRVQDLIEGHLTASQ
Chain of UniProt P02008 (P02008 whole entry, looked up): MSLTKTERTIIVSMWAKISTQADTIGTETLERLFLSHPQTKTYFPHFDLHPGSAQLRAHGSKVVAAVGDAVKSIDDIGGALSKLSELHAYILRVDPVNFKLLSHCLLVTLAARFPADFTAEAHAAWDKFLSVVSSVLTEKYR

Target	log2 fold change [1]	log2 fold change (crizotinib)	log2 fold change [2]	log2 fold change [3]	log2 fold change (duvelisib)	log2 fold change (gandotinib)	log2 fold change (tozasertib)	log2 fold change [4]	log2 fold change (doramapimod)	log2 fold change (ispinesib)	log2 fold change (bafetinib)	log2 fold change [5]	log2 fold change (nilotinib)	log2 fold change [6]	log2 fold change (dasatinib)	log2 fold change [7]	log2 fold change [8]	log2 fold change [9]	log2 fold change (tipifarnib)	log2 fold change (mubritinib)
HBZ (UniProt P02008)	0.017	0.09	0.174	-0.067	0.045	0.084	-0.005	0.014	-0.005	0.21	-0.013	0.037	0.018	0.011	0.073	-0.008	0.137	0.282	-0.183	0.049
GSR (UniProt P00390)	0.009	0.046	0.029	-0.085	0.014	0.002	-0.011	-0.02	-0.047	-0.003	-0.031	0	-0.025	0.02	0.02	0	0.002	0.022	-0.058	0.024
FBXO42 (UniProt Q6P3S6)	0.077	0.4 (active)	0.127	-0.064	0.076	-0.022	0.105	0.063	0.01	-0.015	-0.014	-0.006	-0.006	0.028	-0.036	-0.026	0.137	-0.007	0.006	0.059
GDPD1 (UniProt Q8N9F7)	0.086	0.035	0.074	-0.057	0.023	0.012	0.043	-0.033	0.078	0.353 (active)	0.088	-0.141	0.1	0.104	0.023	-0.045	0.046	-0.031	0.106	0.096
GALNT4 (UniProt Q8N4A0)	0.047	-0.068	0.156	0.017	0.09	-0.153	-0.028	0.036	0.013	0.04	-0.042	-0.042	-0.049	0.006	-0.021	0.042	0.079	-0.005	0.038	0.035
GSTM4 (UniProt Q03013)	-0.181	-0.006	0.004	0.054	0.101	-0.028	-0.068	0.035	-0.037	-0.012	0.021	0.002	0.001	0.088	0	-0.018	0.026	-0.141	-0.023	-0.08
H2AFX (UniProt P16104)	-0.09	-0.096	-0.39	0.479	-0.128	0.087	0.073	-0.078	0.348	-0.222	0.103	-0.198	-0.041	-0.025	0.283	-0.012	-0.439	-0.146	0.074	-0.111
HIST2H3A (UniProt Q71DI3)	-0.106	-0.327	-0.204	0.399	-0.359	-0.014	0.106	-0.031	0.098	-0.081	0.198	-0.183	-0.054	-0.068	0.215	-0.032	-0.258	-0.054	0.031	-0.037
GEMIN6 (UniProt Q8WXD5)	-0.076	-0.055	0.097	0.091	0.088	0.034	-0.028	0.034	-0.016	-0.017	-0.011	-0.042	0.004	0.015	-0.024	-0.022	0.018	0.306 (active)	-0.002	0.067
GATD1 (UniProt Q8NB37)	-0.026	0.023	-0.256	0.012	0.124	0.052	-0.075	0.033	0.163	-0.005	0.008	-0.021	0.059	-0.016	-0.011	0.119	0.046	0.015	0.029	0.035
FNTA (UniProt P49354)	0.073	0.069	0.077	-0.005	0.014	0.057	-0.017	-0.014	-0.043	0.06	-0.024	-0.009	-0.002	0.104	0.165	0.019	0.036	0.091	0.429 (active)	0.013
GAGE12F (UniProt P0CL80)	0.019	0.034	0.092	0.081	0.039	0.072	0.006	0.03	0.043	0.009	-0.092	-0.284 (active)	0.052	-0.085	0.009	-0.015	-0.004	-0.035	0.053	0.085
GUSB (UniProt P08236)	0.053	0.004	-0.018	0.063	0.066	0.051	0.006	-0.039	0.042	-0.03	0.016	-0.013	0.218	-0.115	0.053	0.117	-0.059	-0.007	0.16	-0.136
GTF2A1 (UniProt P52655)	0.061	0.074	0.061	-0.065	0.082	0.07	-0.027	-0.066	-0.107	0.24	0	-0.047	0.111	-0.047	0.068	-0.078	0.081	0.349	0.144	-0.008
GOLGB1 isoform 2 (UniProt Q14789)	-0.135	-0.012	-0.314 (active)	0.19	0.004	-0.031	0.211	-0.025	0.056	0.012	-0.022	-0.03	-0.054	0.018	0.08	-0.078	-0.077	0	0.014	0.017
